The results in this text go back to PubChem BioAssay.

Active and inactive are the calls of the source.

Test [1] in a line: compounds binding Alexa647 anti-His antibody – biochemical, small-molecule microarray, 635 nm fluorescence, artefact control for SMM control protein annotation, primary screen (AID 1128).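 Also: score merges feature fluorescence with signal-to-noise for each printed compound spot.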 As to conditions: higher = more signal.
Test [2] deals with Human papillomavirus type 1a E7 protein (residues 1-88). Kind of test: HPV1a E7 small-molecule binders, primary screen, biochemical, small-molecule microarray, residues 1-88, 635 nm (AID 1129). As to conditions: small-molecule microarray binding, fluorescence 635 nm; higher = more signal.
Test [3] deals with Focal adhesion kinase 1 (Homo sapiens) (UniProt Q05397). Kind of test: PTK2 protein binding on printed compound slides – biochemical, small-molecule microarray, 635/667 nm fluorescence, BSA, DTT, primary screen (AID 1130).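 Also: composite of spot emission at 667 nm and signal to noise over triplicate slides.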 As to conditions: 635 nm fluorescence, higher = more signal.
Test [4] has as its system Fibrinogen (Alexa647-labelled). Kind of test: Alexa647-fibrinogen binding to printed small molecules – biochemical, small-molecule microarray, 635/667 nm fluorescence, artefact control for SMM control-protein annotation, profiling panel (AID 1131).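 Also: z-score merges 667 nm fluorescence with per-spot signal-to-noise over triplicate slides.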 As to conditions: fibrinogen-A647 binding fluorescence, higher = more signal.
In test [5] the target is Follistatin (Homo sapiens) (UniProt P19883). Kind of test: FST protein binding to printed compounds – biochemical, small-molecule microarray, 635/667 nm fluorescence, primary screen (AID 1132). As to conditions: 635 nm fluorescence, higher = more signal.
The target of test [6] is Fibroblast growth factor 2 (Homo sapiens) (UniProt P09038). Kind of test: basic fibroblast growth factor binding to printed compounds – biochemical, small-molecule microarray, 635/667 nm fluorescence, primary screen (AID 1133). As to conditions: FGF2, fluorescence 635/667, higher = more signal.
Test [7] is described as follows: JC-1 mitochondrial potential readout, lung cancer cells – cell-based, A549, JC-1 fluorescence, basal, 24 h, 100 nL, profiling panel (AID 1138).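 Also: A549 lung adenocarcinoma cells under basal conditions with no added stimulus; test concentration not given here.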 As to conditions: higher = more signal.
A further test deals with Lefty1. Kind of test: Lefty1 protein binding to printed compounds – biochemical, small-molecule microarray, 635/667 nm fluorescence, primary screen (AID 1139). As to conditions: fluorescence 635/667, higher = more signal.
The subject of test [8] is wheat germ agglutinin (Triticum aestivum), Alexa647-labelled. Kind of test: Alexa647-WGA lectin binding to printed small molecules – biochemical, small-molecule microarray, 635/667 nm fluorescence, artefact control for SMM control-protein annotation, profiling panel (AID 1140).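 Also: score merges 667 nm feature emission with signal to noise over triplicate slides.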 As to conditions: WGA-A647 binding, 635 nm fluorescence, higher = more signal.
In test [9] the target is Luciferin 4-monooxygenase (Photinus pyralis) (UniProt P08659). Kind of test: inhibition of purified Photinus pyralis luciferase – biochemical, luminescence, purified enzyme, 2006 set, primary screen (AID 1141).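 Also: cell-free assay with purified firefly luciferase at 100 ng per well in PBS; test concentration not given here.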 To be noted: purified firefly luciferase, SteadyGlo luminescence, 30 min; higher = more signal, called active from +8 up or from −8 down.
Test [10] relates to Wnt5a (protein binding on small-molecule microarray). Kind of test: small molecules binding Wnt5a protein – biophysical, small-molecule microarray, 635/667 nm fluorescence, primary screen (AID 1142).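 Also: fluorescence read at 667 nm with signal to noise per printed feature.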 To be noted: 635 nm fluorescence, higher = more signal.
Test [11] in a line: ATP-based viability of Huh7 replicon cells – cell-based, CellTiter-Glo luminescence, basal, 48 h, cytotoxicity control for HCV replication inhibitor project, primary screen (AID 1143).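 Also: Huh7 hepatoma cells carrying a hepatitis C replication reporter with no stimulus; test concentration not given here.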 To be noted: higher = more signal, called active from +8 up or from −8 down. On the technique in general: Replicon systems follow genome replication, usually without infectious particles.
Test [12] can be described thus: basal CRE-LacZ reporter activity in PC12 – cell-based, unstimulated, primary screen (AID 1145). To be noted: no forskolin, luminescence, 4.5 h, higher = more signal, called active from +8 up or from −8 down.
A short description of test [13]: forskolin-driven CRE-LacZ activity in PC12 – cell-based, CRE-LacZ reporter, forskolin-stimulated, primary screen (AID 1146).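 Also: PC12 cells with 6xCRE LacZ reporter stimulated by forskolin 10 µM; beta-galactosidase reporter signal reflecting CREB driven transcription.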 To be noted: luminescence, 4.5 h, higher = more signal, called active from +8 up or from −8 down.
For test [14], the target named is Streptavidin (Streptomyces avidinii) (UniProt P22629). Kind of test: compounds binding control protein streptavidin – biophysical, small-molecule microarray, 635/667 nm fluorescence, artefact control for SMM compound annotation, primary screen (AID 1147).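 Also: signal reflects streptavidin binding to arrayed compounds as a control protein.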 As to conditions: higher = more signal.
Test [15] is described as follows: probe aInhba binding on compound microarray – biochemical, small-molecule microarray, 635/667 nm fluorescence, primary screen (AID 1148).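 Also: score merges 667nm spot fluorescence with signal-to-noise for antibody binding to printed compounds.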 As to conditions: higher = more signal.
In test [16] the target is Torsin-1A (Homo sapiens) (UniProt O14656). Kind of test: TOR1A wild-type binding on microarray – cell lysate, small-molecule microarray, lysate, 635/667 nm, primary screen (AID 1149). To be noted: COS7 hTOR1A-WT lysate, 635 nm fluorescence, higher = more signal.
The target is the same in test [17]. Kind of test: torsin A mutant lysate binding on microarrays – cell lysate, small-molecule microarray, COS7 lysate, 635/667 nm fluorescence, primary screen (AID 1150).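 Also: score pools 667 nm emission and signal to noise measuring lysate protein binding.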 To be noted: COS7 hTOR1A mutant lysate, 635 nm fluorescence, higher = more signal.
The test system of test [18] is Sonic hedgehog protein (Shh). Kind of test: Sonic hedgehog microarray binding compounds – biochemical, small-molecule microarray, 635/667 nm fluorescence, primary screen (AID 1151).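 Also: Shh protein binding to compounds spotted on small-molecule microarray slides; score combines spot fluorescence intensity with signal-to-noise across triplicate slides.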 To be noted: 635 nm fluorescence, higher = more signal.

Chain of Torsin-1A (Homo sapiens) (O14656 whole entry, looked up): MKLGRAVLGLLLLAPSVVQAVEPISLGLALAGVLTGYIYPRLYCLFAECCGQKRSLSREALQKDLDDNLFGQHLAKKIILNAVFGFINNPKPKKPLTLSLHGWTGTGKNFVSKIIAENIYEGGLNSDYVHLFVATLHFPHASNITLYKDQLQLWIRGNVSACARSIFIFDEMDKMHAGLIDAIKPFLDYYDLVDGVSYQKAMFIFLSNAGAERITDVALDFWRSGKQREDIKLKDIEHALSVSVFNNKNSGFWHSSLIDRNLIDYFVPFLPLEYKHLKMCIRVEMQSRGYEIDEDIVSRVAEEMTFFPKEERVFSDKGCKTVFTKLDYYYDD
Chain of Fibroblast growth factor 2 (Homo sapiens) (P09038 whole entry, looked up): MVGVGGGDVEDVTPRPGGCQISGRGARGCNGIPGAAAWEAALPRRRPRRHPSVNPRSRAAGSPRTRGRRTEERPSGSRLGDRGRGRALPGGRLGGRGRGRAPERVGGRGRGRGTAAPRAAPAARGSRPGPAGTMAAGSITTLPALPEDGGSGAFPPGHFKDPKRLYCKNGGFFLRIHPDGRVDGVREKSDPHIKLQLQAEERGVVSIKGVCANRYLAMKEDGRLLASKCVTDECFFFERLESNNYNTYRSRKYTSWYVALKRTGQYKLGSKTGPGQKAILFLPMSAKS
Chain of Focal adhesion kinase 1 (Homo sapiens) (Q05397 whole entry, looked up): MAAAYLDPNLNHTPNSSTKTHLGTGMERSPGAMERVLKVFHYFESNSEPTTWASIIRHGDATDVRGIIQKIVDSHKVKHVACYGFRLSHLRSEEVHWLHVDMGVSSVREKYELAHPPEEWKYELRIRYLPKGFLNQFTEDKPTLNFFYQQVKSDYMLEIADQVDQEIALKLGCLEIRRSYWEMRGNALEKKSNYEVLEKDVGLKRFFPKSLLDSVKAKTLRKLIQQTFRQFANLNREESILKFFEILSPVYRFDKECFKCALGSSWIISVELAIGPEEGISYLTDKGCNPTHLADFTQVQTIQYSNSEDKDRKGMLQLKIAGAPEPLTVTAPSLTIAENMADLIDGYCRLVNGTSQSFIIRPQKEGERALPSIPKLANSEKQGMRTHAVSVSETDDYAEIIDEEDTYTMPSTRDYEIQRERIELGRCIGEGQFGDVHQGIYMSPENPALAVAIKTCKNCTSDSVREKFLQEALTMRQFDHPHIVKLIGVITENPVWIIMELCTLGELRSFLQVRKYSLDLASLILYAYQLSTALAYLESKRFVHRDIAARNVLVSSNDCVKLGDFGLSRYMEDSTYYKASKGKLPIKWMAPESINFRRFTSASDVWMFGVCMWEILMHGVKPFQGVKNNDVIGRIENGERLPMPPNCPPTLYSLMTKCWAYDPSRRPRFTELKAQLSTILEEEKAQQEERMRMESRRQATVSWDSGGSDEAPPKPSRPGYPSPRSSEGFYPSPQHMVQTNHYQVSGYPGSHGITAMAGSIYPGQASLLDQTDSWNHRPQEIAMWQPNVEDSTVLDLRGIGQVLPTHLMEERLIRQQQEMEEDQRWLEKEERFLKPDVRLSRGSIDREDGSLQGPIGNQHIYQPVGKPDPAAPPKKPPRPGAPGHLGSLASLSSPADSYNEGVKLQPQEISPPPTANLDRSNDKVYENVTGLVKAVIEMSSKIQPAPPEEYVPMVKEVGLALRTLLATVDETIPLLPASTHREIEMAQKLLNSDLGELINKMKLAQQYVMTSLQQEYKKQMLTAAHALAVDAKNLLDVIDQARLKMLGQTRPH
Chain of Follistatin (Homo sapiens) (P19883 whole entry, looked up): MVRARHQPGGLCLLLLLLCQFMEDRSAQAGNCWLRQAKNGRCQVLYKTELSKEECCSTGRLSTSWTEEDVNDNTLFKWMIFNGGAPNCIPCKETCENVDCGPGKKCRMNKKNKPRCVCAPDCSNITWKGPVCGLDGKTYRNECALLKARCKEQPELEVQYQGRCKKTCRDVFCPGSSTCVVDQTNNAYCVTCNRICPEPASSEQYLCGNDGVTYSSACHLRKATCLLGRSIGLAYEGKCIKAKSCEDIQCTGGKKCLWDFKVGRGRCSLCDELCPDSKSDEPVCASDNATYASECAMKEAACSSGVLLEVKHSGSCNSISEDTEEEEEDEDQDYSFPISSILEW
Chain of Streptavidin (Streptomyces avidinii) (P22629 whole entry, looked up): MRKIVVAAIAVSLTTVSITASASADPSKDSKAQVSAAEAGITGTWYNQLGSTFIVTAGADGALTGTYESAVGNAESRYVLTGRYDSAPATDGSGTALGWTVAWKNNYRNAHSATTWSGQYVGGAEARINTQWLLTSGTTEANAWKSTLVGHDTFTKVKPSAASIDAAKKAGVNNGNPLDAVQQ
Chain of Luciferin 4-monooxygenase (Photinus pyralis) (P08659 whole entry, looked up): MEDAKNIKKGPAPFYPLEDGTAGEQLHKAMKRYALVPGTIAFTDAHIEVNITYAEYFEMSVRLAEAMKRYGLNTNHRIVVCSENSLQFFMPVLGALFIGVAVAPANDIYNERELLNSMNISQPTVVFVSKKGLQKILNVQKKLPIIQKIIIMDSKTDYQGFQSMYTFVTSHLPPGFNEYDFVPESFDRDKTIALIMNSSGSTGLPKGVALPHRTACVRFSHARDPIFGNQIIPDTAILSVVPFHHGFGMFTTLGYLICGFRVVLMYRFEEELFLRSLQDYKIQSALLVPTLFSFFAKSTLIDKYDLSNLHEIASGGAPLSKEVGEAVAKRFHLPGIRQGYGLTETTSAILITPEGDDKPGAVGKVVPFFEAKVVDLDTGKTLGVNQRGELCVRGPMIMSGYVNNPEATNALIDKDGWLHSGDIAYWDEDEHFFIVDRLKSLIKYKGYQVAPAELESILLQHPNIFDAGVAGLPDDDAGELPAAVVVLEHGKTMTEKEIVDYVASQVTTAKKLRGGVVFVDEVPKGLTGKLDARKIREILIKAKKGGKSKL

For `CCN1C(C)=C(C(=O)OC)[C@@H](c2ccccc2)N2C(=O)[C@@]3(C(=O)OC)O[C@@]12[C@@H]1C(=O)CCC[C@@H]13`, the composite z-score in test [1] is -0.116; in [2], -0.356; in test [3], -0.315; in [4] it was -1.47; in test [5] it was 1.29; in test [6], 1.01. Also, the composite z-score was 1.48 in the test on Lefty1; -1.05 in test [8]; 0.365 in [10]; -0.213 in test [14]; 0.115 in test [15]; 0.385 with Torsin-1A (Homo sapiens) [16]. Also, the composite z-score is 0.353 with Torsin-1A (Homo sapiens) [17] and 2.02 in test [18]. Also, the z-score in test [7] was 0.862; in test [9] it was -2.3 (inactive); in [11] it was -0.419 (inactive); in test [12], 0.462 (inactive); in test [13], -0.51 (inactive).
For the compound `O=C1O[C@@H](c2ccccc2)[C@@H](c2ccccc2)N2[C@@H](c3ccccc3OCCO)[C@]3(C(=O)Nc4ccc(C#CC5=CCCCC5)cc43)[C@@H](C(=O)O)[C@H]12`, the composite z-score in test [1] came out at 1.91; in test [2], 1.19; in test [3], 0.705; in test [4], 0.934; in test [5], 1.14; in test [6], 0.301. For the same compound, the composite z-score in the test with Lefty1 was 0.699; in [8], 1.17; in test [10] it was 0.26; in [14], 0.841; in [15], -0.0006; with Torsin-1A (Homo sapiens) [16] it was 0.13. Moreover, the figures for the composite z-score (with Torsin-1A (Homo sapiens) [17]; in [18]) were 0.261 and 0.195, respectively. Moreover, the z-score was -2.32 in test [7]; -5.86 (inactive) in [9]; -4.37 (inactive) in test [11]; 0.245 (inactive) in test [12]; 13.7 (active) in [13].
In the case of `C=CCC(OC(C)=O)[C@@H]1[C@@H](N(Cc2cc3ccccc3o2)C(=O)c2ccc(C)cc2)c2cc(OCCCO)ccc2N1C(=O)c1ccc2ccccc2n1` (stereo not given in full), the composite z-score was -0.88 in test [1]; -0.593 in test [2]; 0.178 in test [3]; -0.589 in test [4]; 0.573 in [5]; -0.0362 in [6]. The composite z-score in the test with Lefty1 is -0.114; in [8], -0.475; in test [10], -0.0502; in [14], 0.184; in test [15] it was -0.0266; with Torsin-1A (Homo sapiens) [16], 0.369. Further, the composite z-score is -0.368 with Torsin-1A (Homo sapiens) [17] and 0.609 in test [18]. The z-score in test [7] is 1.57; in [9] it was -1.33 (inactive); in [11], -0.17 (inactive); in test [12], 5.44 (inactive); in test [13] it was -0.273 (inactive).
With `O=C(O)[C@@H]1Cc2c([nH]c3ccccc23)[C@@H](c2ccccc2)N1`, the composite z-score in test [1] turned out to be 0.247; in [2], 0.299; in test [3] it was 0.948; in test [4], 0.651; in [5], 0.607; in test [6], 0.197. Further, the composite z-score in the test with Lefty1 was 0.244; in test [8], 0.0252; in test [10] it was 0.019; in test [14], 0.29; in test [15], -0.164; with Torsin-1A (Homo sapiens) [16] it was 0.589. In addition, the composite z-score with Torsin-1A (Homo sapiens) [17] came out at 0.409; in [18] it was 0.371. Moreover, the z-score in test [7] was 0.375; in test [9] it was -0.0866 (inactive); in [11], -0.691 (inactive); in [12] it was 0.109 (inactive); in test [13], -1.69 (inactive).
Take `CN(C)CCCC[C@@H]1NC(=O)[C@@H]2C[C@H](C(=O)NCCCCCNC(=O)CS)[C@H](c3ccc(O)cc3)N2C1=O`: the composite z-score was 1.12 in [1]; 1.19 in test [2]; -0.0662 in [3]; 0.946 in [4]; 1.52 in test [5]; 1.65 in [6]. Moreover, the composite z-score was found to be 1.65 in the test with Lefty1; 1.23 in test [8]; 0.202 in test [10]; 0.799 in [14]; 0.264 in [15]; 1.4 with Torsin-1A (Homo sapiens) [16]. Also, the figures for the composite z-score (with Torsin-1A (Homo sapiens) [17]; in test [18]) were 0.847 and 2.06, respectively. The z-score was 1.3 in test [7]; -1.11 (inactive) in test [9]; 0.0694 (inactive) in test [11]; -0.667 (inactive) in [12]; -1 (inactive) in [13].
